A selection: hits, their analogues and other compounds. The true share with any hit is near 8%.
RORgamma inh: qHTS for inhibitors of ROR gamma transcriptional activity. Nuclear receptor ROR-gamma (Mus musculus), P51450. Drosophila S2 Gal4-RORgamma UAS-luciferase reporter, 20 h. Potency, µM (titrated, usually from 53.6 µM), for inactives: top-dose activity change, negative = inhibition, usual class: inhibitors. 5.4% of 310,000 active. AID 2551, 2010; further: potency means the concentration at half of the fitted maximal effect; nearly all actives have a fitted effect of over 60% in size
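In this cell-based reporter format, copper sulfate (700 uM final) drives Gal4–ROR gamma fusion expression from a metallothionein promoter in Drosophila Schneider cells; compounds preincubated 1 hr, reporter read after 20 hr at ambient temperature.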
ELG1 DNA repair: qHTS screen for small molecules that inhibit ELG1-dependent DNA repair in human embryonic kidney (HEK293T) cells expressing luciferase-tagged ELG1; HEK293T ELG1-luciferase reporter, luminescence, 16 h; DNA damage induced by 5-fluorouridine; Potency, µM (doses to about 46.1 µM), for inactives: at the top dose activity change, negative = inhibition, usual class: inhibitors; 2.3% of 330,000 active; further: potency means the concentration at half of the fitted maximal effect; nearly all actives have a fitted effect of over 55% in size
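Overnight (16 hr) co-exposure of 2,000 cells/well to 5-fluorouridine and compound at 37 °C preceded detection. Luciferase was quantified via ONE-Glo luminescence; loss of signal denotes inhibition.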
TSHR antagonist: Antagonists of the Thyroid Stimulating Hormone Receptor: HTS campaign | Thyrotropin receptor (Homo sapiens), P16473 | TSHR-expressing cells, TSH-stimulated cAMP HTRF, 2 h; hits give low values | activity change, negative = inhibition, % at 11.5 µM | 0.2% of 330,000 active | AID 504810, 2011;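 active means activity change below a set negative limit, meaning inhibition stronger than a set level, cut at about -70% in these data; inconclusive means activity change between two set negative limits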
Target sequence (P16473 whole entry, looked up): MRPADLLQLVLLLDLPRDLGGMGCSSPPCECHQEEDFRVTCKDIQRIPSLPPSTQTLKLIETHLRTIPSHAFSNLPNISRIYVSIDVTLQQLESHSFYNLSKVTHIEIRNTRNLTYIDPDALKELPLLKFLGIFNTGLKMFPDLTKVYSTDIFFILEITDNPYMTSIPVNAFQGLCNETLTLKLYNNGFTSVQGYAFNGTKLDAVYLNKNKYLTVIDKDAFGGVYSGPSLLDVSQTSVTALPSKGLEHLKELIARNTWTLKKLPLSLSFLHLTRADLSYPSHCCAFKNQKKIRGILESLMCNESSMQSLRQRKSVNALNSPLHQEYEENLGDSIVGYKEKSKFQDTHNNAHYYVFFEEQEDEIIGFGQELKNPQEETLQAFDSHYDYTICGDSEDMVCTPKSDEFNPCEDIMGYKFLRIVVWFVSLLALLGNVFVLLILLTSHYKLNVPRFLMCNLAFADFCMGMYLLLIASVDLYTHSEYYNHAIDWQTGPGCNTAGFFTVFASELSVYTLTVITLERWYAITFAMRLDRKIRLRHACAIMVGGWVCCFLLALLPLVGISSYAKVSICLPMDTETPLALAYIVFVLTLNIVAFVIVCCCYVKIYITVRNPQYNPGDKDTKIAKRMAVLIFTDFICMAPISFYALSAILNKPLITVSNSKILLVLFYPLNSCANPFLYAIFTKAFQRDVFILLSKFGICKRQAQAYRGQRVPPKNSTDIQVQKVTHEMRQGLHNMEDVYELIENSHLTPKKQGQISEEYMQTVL
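Competitive HTRF cAMP read-out (cryptate anti-cAMP antibody, cAMP-d2; 30 min, room temperature) in freshly harvested TSHR cells. Compounds added before TSH at EC80 (4nM final), followed by 2 hours' incubation at 37 deg C.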
VP16 counter: VP16 counterscreen qHTS for inhibitors of ROR gamma transcriptional activity | Drosophila S2 Gal4-VP16 UAS-luciferase, luminescence, 20 h | Potency, µM (doses to about 53.6 µM), for inactives: at the top dose activity, negative = inhibition, actives largely listed as inhibitors | 3.5% of 310,000 active;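 further: Gal4-VP16 expression switched on by copper sulfate through the metallothionein promoter; potency means the concentration at half of the fitted maximal effect; nearly all actives have a fitted effect of over 50% in size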
Coupling enz: qHTS Assay for Inhibitors of Fructose-1,6-bisphosphate Aldolase from Giardia Lamblia: Coupling assay counterscreen | coupling enzyme system counterscreen, AmpLite Red fluorescence | activity change, negative = inhibition, % at 58.2 µM, hits read low | 0.67% of 290,000 active | AID 2472, 2010; in the data active means activity change below about -30%
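First, compound is pin-transferred into glyceraldehyde-3-phosphate coupling-enzyme reagent at 57.5 uM final and held 10 min at RT. Next, substrate, coupling system and AmpLite Red are added. After 20 min RT, fluorescence (525/598 nm) is read.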
Numbers without * were called inactive; ? = inconclusive; . = not tested or not shown; [ ] = remark or other dose. Unless noted, the call rests on the fitted dose curve; in most records, active means well fitted curve in the direction sought with a large enough effect; inconclusive means small, poorly fitted or top-dose-only effect, or another doubt; inactive means no such curve, though single readings can be large; an effect the other way counts as inactive or inconclusive. On the % scale 0 is the no-effect control and ±100 the full control effect.

SMILES	RORgamma inh	ELG1 DNA repair	TSHR antagonist	VP16 counter	Coupling enz
c1ccc(Nc2nc(-c3ccccn3)cs2)cc1	3.5µM*	.	.	10µM*	-1
O=C(NNC(=S)Nc1ccccc1)C1CC1	?	3%	37	0%	.
COc1ccc(/C=C/c2nc3ccccc3n2Cc2ccc(OC)c(OC)c2)cc1	13µM*	?	6	?	-18
CC(=O)Nc1ccc(NC(=O)CSc2n[nH]c(-c3cccs3)n2)cc1	.	-5%	2	.	.
NS(=O)(=O)c1ccc(CCNC(=O)c2ccc([N+](=O)[O-])s2)cc1	12%	13µM*	-3	-29%	2
CCOc1ccc2[nH]c(=O)c(C(c3nnnn3CC3CCCO3)N3CCc4ccccc4C3)cc2c1 (stereo unspecified)	13%	-30%	5	-2%	-30*
CCNC(=S)N(Cc1cccs1)Cc1cc2cc(OCC)ccc2[nH]c1=O	?	?	-5	-6%	1
N#Cc1ccccc1NC(=O)C(=O)NCCc1csc(-c2ccc(F)cc2)n1	.	.	-6	.	.
COc1ccc(NC(=O)N2CCCC3(CCN(C(=O)c4c(C)noc4C)CC3)C2)cc1	-23%	.	.	-6%	-1
COc1cc(NC(=O)c2ccccc2F)c(OC)cc1NC(=O)CN1CCOCC1	-15%	?	-8	-2%	4
COc1ccc(NC(=O)CSc2nnc3c4c(nc(-c5ccccc5)n23)CC(C)(C)OC4)cc1	28%	18µM*	3	-1%	4
CC1CCCC(N2CCN(C(=O)c3ccc([N+](=O)[O-])cc3)CC2)C1 (stereo unspecified)	-38%	-13%	1	-10%	0
CCOc1c(C)cc(S(=O)(=O)NCc2ccccn2)c(C)c1C	?	-18%	15	3%	0
CNC(=O)c1[nH]cnc1C(=O)N[C@@H](C)C(=O)OCc1ccccc1	33%	?	4	-10%	1
N#C/C(=C\c1ccc([N+](=O)[O-])cc1)c1ccccn1	-10%	?	-3	6%	2
CC(C)(C)C(=O)[C@@H]1[C@@H]2C(=O)N(Cc3ccccc3)C(=O)[C@@H]2[C@H]2c3ccccc3C=CN12	11µM*	-12%	8	?	-12
O=C(Nc1ccccc1)N1CCCN(c2ccc(C(F)(F)F)cc2[N+](=O)[O-])CC1	?	?	33	?	0
O=C(N/N=C/c1cc(Cl)ccc1O)c1cccnc1	1.1µM*	?	23	0.71µM*	-3
Cc1nnc(NC(=O)CCC(=O)NC2CCCCCCC2)s1	-44%	?	1	-2%	3
COc1cc(C(=O)Nc2ccccn2)cc(OC)c1OC	-9%	5%	0	7%	0
Cc1ccn(CC(=O)NC2CC(C)(C)Cc3c2cnn3-c2ccc(F)cc2)n1 (stereo unspecified)	?	-8%	1	-9%	.
CSc1ccccc1NC(=O)C1CCN(S(C)(=O)=O)CC1	-11%	-3%	-16	-9%	1
CC(=O)Nc1ccc(OCC(O)Cn2c3ccccc3c3ccccc32)c(C)c1 (stereo unspecified)	?	?	-27	-15%	-3
FC(F)(F)c1cccc(NC(=S)N2CCN(c3cccc(C(F)(F)F)c3)CC2)c1	11µM*	15%	-12	-21%	0
C(=N\Nc1nc2ccccc2[nH]1)/c1cccc2cccnc12	0.35µM*	?	-3	2.2µM*	-7
SMILES	RORgamma inh	ELG1 DNA repair	TSHR antagonist	VP16 counter	Coupling enz
CN(C)C(=S)NC(=O)C(c1ccccc1)c1ccccc1	1.4µM*	-6%	-3	?	-1
CCOC(=O)c1cnc(-n2cc(C)cn2)nc1Nc1ccccc1OC	?	5.2µM*	1	-22%	0
CCNc1c(NS(=O)(=O)c2ccc([N+](=O)[O-])cc2)c(=O)oc2ccccc12	?	?	10	-18%	-1
O=C(CSc1nnc2c3ccccc3c3ccccc3c2n1)Nc1ccccc1F	?	7%	45	1%	-40*
FC(F)(F)c1cc(CO[C@H]2CCCN[C@H]2c2ccccc2)cc(C(F)(F)F)c1	25µM*	.	.	-28%	-6
O=C1CSC(=S)N1/N=C/C=C/c1ccccc1	2.5µM*	7%	-2	?	-1
CCn1c(C)nc2cc(S(=O)(=O)C(F)(F)C(F)C(F)(F)F)ccc21 (stereo unspecified)	-25%	7.3µM*	9	4µM*	-4
Cc1cccc(-c2n[nH]c(=S)n2/N=C/c2ccco2)c1	8.9µM*	2%	0	?	-1
c1ccc2c(C3CCO3)cccc2c1 (stereo unspecified)	.	0%	27	.	.
Cc1cc(C)c(C(=O)/C=C/c2ccc(C(C)C)cc2)c(=O)[nH]1	?	21µM*	-10	32µM*	6
CN(C)c1ccc(/C=N/N=C/c2ccccc2O)cc1	7.9µM*	?	8	?	1
O=C(c1cc2nc(-c3ccc(F)cc3)cc(C(F)(F)F)n2n1)N1CCCCC1c1cccnc1 (stereo unspecified)	?	8.2µM*	-26	?	0
O=C(O)CN1C(=O)/C(=C\c2ccc(OC(=O)c3ccco3)cc2)SC1=S	-19%	-1%	3	7%	10
COc1cccc(CC(=O)OCC(=O)c2cc(OC)c(OC)c(OC)c2)c1	.	0%	.	.	.
CCOc1cc(/C=N/Nc2nnc(C)n2N)ccc1O	?	5%	-14	?	-8
CNC(=O)NC(=O)C(C)OC(=O)c1c2c(nc3ccccc13)/C(=C/c1cccs1)CC2 (stereo unspecified)	0.63µM*	9.2µM*	0	0.13µM*	-9
COc1ccc(NC(=S)N2CCN(Cc3ccc(C)cc3)CC2)cc1	?	?	6	-4%	3
CC1CN(S(=O)(=O)c2ccc(C(=O)Nc3nc(-c4cc5ccccc5o4)cs3)cc2)CC(C)O1 (stereo unspecified)	?	-18%	-20	2.8µM*	5
CC12CC3(C)CC(C)(C1)CC(C(=O)NC(=S)N1CCOCC1)(C2)C3	0.89µM*	-9%	5	?	-4
O=C(Nc1ccc(O)cc1)c1ccccc1OCc1ccccc1	?	?	-8	3%	-1
CN(C)c1ccc(C=C(c2nnnn2-c2ccccc2)c2nnnn2-c2ccccc2)cc1	1%	12µM*	-9	-1%	-3
N#Cc1ccccc1NC(=O)CN(Cc1ccccc1)Cc1ccccc1	4%	-1%	-4	15%	0
Cc1cccc(NC(=S)NC2CCCCCC2)c1C	3.2µM*	0%	4	7.1µM*	2
CCCCn1c(=O)c2ccccc2n2c(=S)[nH]nc12	10µM*	-21%	-5	?	2
Cc1nn(C)c(C)c1NC(=O)c1cnn2c(C(F)F)cc(-c3ccccc3)nc12	2%	4%	-9	-1%	2
COc1ccccc1CNn1c(-c2cccc(C)c2)nc2ccccc2c1=O	?	?	-22	-8%	10
